Common to all, as to experiment: DAPPL (digital affinity profiling via proximity ligation, sequencing); 10 mM Tris-HCl pH 7.5, 50 mM NaCl, 1 mM DTT, 4% glycerol, room temperature, 30 min; GST-TFs on glutathione beads, 16-mer random dsDNA library, 0.1% formaldehyde crosslink after washing; high values mean tight binding
For one experiment, the target named is T1, FEV (Homo sapiens, UniProt Q99581 1-238).
T1 sequence: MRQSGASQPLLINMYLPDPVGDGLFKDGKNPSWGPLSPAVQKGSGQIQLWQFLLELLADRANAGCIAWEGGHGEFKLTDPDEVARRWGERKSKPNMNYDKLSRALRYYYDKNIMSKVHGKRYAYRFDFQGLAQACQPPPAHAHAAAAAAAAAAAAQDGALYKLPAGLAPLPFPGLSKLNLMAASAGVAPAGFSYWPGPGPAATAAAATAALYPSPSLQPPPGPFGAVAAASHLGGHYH
Conditions: protein: recombinant; tags: N-terminal GST; dsDNA, one strand shown. The procedure, abridged: (§1)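 Human transcription factors fused to GST were expressed in yeast, captured on glutathione beads, given DNA barcodes and pooled with a GST-only negative control. Pools were incubated with 200 nmole of a 16-mer random double-stranded DNA library in Tris/NaCl/DTT/glycerol buffer at room temperature for 30 min. They were then washed, crosslinked with 0.1% formaldehyde, proximity-ligated (BsaI/T4 ligase, 1 h, 37 °C), PCR-amplified and sequenced on an Illumina NextSeq500. Binding signal is each 6-mer's read frequency for a factor divided by its frequency for the GST control.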

The next experiment concerns the target ETV5 (Homo sapiens, UniProt P41161 1-510). The following applies: protein: recombinant; tags: N-terminal GST; dsDNA, one strand shown. The procedure, abridged:
as §1

The target of another experiment is HSF1 (Homo sapiens, UniProt Q00613 1-529). Conditions: protein: recombinant; tags: N-terminal GST; chain copies: 3; dsDNA, one strand shown. Summed up: as §1
Chain of HSF1 (Q00613 whole entry): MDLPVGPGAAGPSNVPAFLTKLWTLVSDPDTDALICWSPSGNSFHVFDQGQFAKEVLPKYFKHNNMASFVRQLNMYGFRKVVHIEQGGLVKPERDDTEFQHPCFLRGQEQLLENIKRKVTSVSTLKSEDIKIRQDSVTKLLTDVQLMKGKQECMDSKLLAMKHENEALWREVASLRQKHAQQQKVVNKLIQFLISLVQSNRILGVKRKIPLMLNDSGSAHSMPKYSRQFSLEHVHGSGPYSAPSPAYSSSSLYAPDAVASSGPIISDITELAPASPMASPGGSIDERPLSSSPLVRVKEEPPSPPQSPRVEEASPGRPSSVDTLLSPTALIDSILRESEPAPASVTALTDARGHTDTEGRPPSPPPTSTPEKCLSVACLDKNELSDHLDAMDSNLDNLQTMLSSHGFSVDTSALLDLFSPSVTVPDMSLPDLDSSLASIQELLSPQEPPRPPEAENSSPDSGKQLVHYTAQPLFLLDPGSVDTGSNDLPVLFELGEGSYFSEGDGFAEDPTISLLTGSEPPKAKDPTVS
The target of a further experiment is T2, SPIC (Homo sapiens, UniProt Q8N5J4 1-248).
T2 sequence: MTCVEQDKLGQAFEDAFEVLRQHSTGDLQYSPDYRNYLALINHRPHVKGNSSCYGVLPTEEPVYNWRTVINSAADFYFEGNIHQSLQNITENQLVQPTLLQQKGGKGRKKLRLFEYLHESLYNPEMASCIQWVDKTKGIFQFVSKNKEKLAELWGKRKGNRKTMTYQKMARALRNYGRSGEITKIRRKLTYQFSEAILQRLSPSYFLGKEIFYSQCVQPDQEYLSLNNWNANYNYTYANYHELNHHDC
The following applies: protein: recombinant; tags: N-terminal GST; dsDNA, one strand shown. The procedure, abridged:
as §1

The next experiment has as its target ELF4 (Homo sapiens, UniProt Q99607 1-663). Conditions: protein: recombinant; tags: N-terminal GST; dsDNA, one strand shown. The procedure, abridged: as §1
A further experiment concerns the target T3, ELK4 (Homo sapiens, UniProt P28324-2 1-405).
T3 sequence: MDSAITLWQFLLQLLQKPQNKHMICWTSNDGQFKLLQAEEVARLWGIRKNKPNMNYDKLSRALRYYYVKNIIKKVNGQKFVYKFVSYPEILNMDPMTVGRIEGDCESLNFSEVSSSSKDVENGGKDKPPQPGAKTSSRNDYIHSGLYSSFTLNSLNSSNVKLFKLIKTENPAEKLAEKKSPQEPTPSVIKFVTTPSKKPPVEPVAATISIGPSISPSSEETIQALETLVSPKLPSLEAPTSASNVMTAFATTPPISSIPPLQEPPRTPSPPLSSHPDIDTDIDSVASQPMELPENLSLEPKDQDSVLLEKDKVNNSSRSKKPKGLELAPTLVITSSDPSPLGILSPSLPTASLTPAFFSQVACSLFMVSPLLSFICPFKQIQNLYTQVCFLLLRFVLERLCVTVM
Conditions: protein: recombinant; tags: N-terminal GST; dsDNA, one strand shown. Summed up:
as §1

In a further experiment the target is T4, ETV2 (Homo sapiens, UniProt O00321 1-342).
T4 sequence: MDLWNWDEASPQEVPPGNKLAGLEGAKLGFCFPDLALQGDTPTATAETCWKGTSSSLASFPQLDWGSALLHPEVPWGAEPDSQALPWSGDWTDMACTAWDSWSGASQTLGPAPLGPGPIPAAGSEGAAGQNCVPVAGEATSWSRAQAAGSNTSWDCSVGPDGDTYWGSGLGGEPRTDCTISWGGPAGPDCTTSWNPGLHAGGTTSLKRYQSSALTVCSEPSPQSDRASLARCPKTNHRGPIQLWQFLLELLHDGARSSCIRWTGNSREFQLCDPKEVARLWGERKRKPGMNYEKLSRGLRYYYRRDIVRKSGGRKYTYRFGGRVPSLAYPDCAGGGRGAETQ
The following applies: protein: recombinant; tags: N-terminal GST; dsDNA, one strand shown. Summed up: as §1

Another experiment concerns the target T5, ELF3 (Homo sapiens, UniProt P78545 1-371).
T5 sequence: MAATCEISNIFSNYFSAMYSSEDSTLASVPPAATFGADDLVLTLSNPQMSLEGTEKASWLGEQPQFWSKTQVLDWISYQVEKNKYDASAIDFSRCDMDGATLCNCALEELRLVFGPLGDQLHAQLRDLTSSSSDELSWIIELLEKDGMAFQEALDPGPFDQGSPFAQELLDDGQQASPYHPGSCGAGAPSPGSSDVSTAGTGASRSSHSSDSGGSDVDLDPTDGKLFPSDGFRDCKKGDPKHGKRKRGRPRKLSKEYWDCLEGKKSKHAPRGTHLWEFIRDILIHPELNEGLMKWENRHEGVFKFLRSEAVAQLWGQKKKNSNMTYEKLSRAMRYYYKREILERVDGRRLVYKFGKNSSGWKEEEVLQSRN
The following applies: protein: recombinant; tags: N-terminal GST; dsDNA, one strand shown. Summed up:
as §1

The target of the next experiment is CRX (Homo sapiens, UniProt O43186 1-299). The following applies: protein: recombinant; tags: N-terminal GST; dsDNA, one strand shown. The procedure, abridged:
as §1

The target of another experiment is ETV1 (Homo sapiens, UniProt P50549 1-477). The following applies: protein: recombinant; tags: N-terminal GST; dsDNA, one strand shown. The procedure, abridged:
as §1

The next experiment addresses T6, ERF (Homo sapiens, UniProt P50548 1-548).
T6 sequence: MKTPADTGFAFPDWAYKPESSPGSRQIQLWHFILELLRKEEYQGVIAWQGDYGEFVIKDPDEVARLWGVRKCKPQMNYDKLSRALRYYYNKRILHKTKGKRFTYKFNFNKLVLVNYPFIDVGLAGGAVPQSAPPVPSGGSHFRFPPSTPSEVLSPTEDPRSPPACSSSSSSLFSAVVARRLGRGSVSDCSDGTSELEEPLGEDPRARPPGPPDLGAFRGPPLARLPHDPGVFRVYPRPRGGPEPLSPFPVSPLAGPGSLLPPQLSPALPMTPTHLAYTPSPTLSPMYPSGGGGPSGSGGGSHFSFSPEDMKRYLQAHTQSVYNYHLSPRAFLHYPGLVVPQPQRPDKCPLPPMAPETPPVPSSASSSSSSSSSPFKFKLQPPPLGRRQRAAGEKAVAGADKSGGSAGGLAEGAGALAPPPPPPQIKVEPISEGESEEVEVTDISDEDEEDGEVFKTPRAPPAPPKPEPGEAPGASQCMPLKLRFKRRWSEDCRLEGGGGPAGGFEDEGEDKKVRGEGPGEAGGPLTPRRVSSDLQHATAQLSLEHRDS
Conditions: protein: recombinant; tags: N-terminal GST; dsDNA, one strand shown. The procedure, abridged: as §1

In the next experiment the target is T7, ETV3L (Homo sapiens, UniProt Q6ZN32 1-361).
T7 sequence: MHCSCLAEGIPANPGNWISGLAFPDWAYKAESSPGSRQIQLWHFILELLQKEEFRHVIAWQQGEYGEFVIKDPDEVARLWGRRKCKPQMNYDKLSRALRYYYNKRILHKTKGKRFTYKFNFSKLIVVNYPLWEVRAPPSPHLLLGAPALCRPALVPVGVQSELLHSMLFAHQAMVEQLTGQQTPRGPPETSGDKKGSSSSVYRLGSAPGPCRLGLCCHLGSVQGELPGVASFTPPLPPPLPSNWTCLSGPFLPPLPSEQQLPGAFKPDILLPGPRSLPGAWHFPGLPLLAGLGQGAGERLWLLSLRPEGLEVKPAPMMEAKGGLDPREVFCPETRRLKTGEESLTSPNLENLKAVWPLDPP
Conditions: protein: recombinant; tags: N-terminal GST; dsDNA, one strand shown. Summed up: as §1

The target in a further experiment is T8, ETS2 (Homo sapiens, UniProt P15036 1-469).
T8 sequence: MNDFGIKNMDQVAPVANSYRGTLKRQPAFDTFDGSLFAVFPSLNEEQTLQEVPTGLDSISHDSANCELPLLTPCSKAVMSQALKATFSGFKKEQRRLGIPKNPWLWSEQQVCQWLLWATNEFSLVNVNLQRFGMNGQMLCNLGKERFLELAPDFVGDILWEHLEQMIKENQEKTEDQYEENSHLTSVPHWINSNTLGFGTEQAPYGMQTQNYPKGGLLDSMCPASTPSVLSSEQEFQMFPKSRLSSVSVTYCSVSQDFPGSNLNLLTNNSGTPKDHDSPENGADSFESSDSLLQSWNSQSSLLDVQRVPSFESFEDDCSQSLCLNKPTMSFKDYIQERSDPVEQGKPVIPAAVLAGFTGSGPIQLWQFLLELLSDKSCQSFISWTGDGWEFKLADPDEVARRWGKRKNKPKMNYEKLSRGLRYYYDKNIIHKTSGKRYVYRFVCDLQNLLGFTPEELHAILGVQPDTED
The following applies: protein: recombinant; tags: N-terminal GST; dsDNA, one strand shown. The procedure, abridged: as §1

A further experiment deals with T9, SPDEF (Homo sapiens, UniProt O95238 1-335).
T9 sequence: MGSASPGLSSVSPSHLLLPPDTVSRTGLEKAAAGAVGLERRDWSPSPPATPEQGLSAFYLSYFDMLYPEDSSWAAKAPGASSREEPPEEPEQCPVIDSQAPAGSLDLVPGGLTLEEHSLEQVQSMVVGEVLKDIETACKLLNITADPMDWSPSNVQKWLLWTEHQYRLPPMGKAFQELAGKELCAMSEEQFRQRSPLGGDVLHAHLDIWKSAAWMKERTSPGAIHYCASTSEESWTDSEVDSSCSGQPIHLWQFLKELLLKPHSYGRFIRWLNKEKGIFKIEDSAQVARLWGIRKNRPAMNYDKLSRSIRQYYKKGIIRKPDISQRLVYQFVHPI
The following applies: protein: recombinant; tags: N-terminal GST; dsDNA, one strand shown. The procedure, abridged:
as §1

Another experiment deals with T10, ETV7 (Homo sapiens, UniProt Q9Y603 1-341).
T10 sequence: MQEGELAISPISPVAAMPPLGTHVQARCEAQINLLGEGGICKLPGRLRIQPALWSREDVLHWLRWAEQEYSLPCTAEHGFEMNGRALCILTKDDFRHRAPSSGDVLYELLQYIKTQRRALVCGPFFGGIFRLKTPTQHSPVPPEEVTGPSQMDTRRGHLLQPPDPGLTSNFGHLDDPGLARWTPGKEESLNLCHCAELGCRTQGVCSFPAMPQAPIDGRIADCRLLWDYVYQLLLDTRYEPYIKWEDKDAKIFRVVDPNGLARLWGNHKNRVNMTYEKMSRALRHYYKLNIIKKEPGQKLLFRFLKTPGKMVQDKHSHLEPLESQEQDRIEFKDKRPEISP
Conditions: protein: recombinant; tags: N-terminal GST; dsDNA, one strand shown. Summed up: as §1

The target of a further experiment is T11, ELF5 (Homo sapiens, UniProt Q9UKW6-2 1-255).
T11 sequence: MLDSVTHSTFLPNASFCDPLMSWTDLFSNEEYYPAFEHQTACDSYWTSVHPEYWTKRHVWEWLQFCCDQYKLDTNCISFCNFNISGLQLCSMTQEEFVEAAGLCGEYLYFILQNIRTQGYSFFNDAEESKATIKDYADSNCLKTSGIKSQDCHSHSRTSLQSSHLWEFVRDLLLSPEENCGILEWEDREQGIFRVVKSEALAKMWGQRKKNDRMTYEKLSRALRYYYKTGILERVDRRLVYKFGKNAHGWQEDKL
Conditions: protein: recombinant; tags: N-terminal GST; dsDNA, one strand shown. The procedure, abridged: as §1

Another experiment addresses T12, ETV3 (Homo sapiens, UniProt P41162-2 1-143).
T12 sequence: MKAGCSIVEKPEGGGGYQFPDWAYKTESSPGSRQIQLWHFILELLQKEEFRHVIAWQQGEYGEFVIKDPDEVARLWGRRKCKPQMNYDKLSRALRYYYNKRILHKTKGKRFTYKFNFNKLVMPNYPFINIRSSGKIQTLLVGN
Conditions: protein: recombinant; tags: N-terminal GST; dsDNA, one strand shown. Summed up: as §1

The target of the next experiment is ETV6 (Homo sapiens, UniProt P41212 1-452). Conditions: protein: recombinant; tags: N-terminal GST; dsDNA, one strand shown. Summed up: as §1
Chain of ETV6 (P41212 whole entry): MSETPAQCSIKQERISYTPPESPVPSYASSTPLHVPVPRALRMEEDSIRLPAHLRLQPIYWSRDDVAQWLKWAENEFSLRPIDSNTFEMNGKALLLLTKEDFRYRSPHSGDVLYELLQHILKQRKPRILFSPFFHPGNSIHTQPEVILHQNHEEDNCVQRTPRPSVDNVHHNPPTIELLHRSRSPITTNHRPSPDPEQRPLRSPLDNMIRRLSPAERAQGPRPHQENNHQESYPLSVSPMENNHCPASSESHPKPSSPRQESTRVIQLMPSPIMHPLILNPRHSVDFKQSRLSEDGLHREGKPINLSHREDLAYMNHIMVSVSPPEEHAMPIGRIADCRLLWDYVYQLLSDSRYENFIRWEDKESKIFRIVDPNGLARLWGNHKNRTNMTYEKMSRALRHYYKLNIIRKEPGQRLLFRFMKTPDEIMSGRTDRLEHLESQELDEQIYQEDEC

These results are taken from PMC7862700, “An all-to-all approach to the identification of sequence-specific readers for epigenetic DNA modifications on cytosine”.

Chain of ELF4 (Q99607 whole entry): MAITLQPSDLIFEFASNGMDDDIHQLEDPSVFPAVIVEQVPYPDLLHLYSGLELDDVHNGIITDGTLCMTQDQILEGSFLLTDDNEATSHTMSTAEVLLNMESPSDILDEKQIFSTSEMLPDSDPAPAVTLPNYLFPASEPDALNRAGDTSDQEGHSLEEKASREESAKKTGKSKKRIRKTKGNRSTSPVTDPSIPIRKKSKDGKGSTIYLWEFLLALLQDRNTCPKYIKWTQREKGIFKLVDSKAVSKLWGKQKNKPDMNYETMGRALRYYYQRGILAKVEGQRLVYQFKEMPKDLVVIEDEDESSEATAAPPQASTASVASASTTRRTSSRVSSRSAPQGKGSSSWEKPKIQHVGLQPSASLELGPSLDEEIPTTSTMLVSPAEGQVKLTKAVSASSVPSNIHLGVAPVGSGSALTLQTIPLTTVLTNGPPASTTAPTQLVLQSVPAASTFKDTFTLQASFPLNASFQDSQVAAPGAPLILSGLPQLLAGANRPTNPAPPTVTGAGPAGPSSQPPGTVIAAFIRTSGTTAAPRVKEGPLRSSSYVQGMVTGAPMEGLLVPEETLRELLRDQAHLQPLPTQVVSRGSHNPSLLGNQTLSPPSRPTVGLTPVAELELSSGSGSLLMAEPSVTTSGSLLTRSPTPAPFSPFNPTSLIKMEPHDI
Chain of ETV5 (P41161 whole entry): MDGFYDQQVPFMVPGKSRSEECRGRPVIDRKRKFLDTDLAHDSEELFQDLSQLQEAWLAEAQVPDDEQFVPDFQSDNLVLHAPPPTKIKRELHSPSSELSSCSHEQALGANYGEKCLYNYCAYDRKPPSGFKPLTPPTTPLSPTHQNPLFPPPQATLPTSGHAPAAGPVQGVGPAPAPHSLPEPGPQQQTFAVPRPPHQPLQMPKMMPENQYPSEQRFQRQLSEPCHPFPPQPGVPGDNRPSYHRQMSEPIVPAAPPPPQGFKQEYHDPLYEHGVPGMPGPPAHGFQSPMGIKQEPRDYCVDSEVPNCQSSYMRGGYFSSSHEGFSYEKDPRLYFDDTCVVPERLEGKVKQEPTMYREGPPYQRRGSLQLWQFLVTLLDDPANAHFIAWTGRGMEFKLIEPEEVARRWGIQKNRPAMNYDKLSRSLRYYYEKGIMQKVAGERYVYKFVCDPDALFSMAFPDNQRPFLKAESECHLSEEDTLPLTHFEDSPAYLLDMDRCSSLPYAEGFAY
Chain of ETV1 (P50549 whole entry): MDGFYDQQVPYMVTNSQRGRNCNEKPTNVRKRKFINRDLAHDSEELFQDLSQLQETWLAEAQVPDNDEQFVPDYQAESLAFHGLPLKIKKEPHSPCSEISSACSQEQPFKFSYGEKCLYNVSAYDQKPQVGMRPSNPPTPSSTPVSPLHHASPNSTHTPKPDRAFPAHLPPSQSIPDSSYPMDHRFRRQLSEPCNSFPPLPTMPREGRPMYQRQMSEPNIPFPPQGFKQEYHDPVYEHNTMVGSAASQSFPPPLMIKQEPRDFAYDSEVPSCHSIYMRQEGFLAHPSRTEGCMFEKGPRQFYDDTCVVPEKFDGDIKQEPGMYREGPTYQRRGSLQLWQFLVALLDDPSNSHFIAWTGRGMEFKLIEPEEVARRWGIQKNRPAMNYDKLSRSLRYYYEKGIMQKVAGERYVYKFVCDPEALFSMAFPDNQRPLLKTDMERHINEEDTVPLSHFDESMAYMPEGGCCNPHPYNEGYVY
Chain of CRX (O43186 whole entry): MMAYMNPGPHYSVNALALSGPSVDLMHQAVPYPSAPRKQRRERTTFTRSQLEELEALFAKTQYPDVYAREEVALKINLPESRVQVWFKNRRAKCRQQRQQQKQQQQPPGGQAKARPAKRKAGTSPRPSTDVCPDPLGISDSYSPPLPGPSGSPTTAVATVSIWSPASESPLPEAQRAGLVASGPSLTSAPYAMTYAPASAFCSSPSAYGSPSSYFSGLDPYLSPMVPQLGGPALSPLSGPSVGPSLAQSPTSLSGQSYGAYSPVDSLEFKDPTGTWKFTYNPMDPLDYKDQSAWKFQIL

Regarding TCTAAG, the binding signal in the experiment with FEV is 1.13 fold enrichment (6-mer frequency, TF over GST control); in the experiment with ETV5, 1.3 fold enrichment (6-mer frequency, TF over GST control); with HSF1 it was 1.49 fold enrichment (6-mer frequency, TF over GST control); with SPIC, 1.21 fold enrichment (6-mer frequency, TF over GST control); in the experiment with ELF4, 1.25 fold enrichment (6-mer frequency, TF over GST control); with ELK4, 1.2 fold enrichment (6-mer frequency, TF over GST control). The binding signal in the experiment with ETV2 was 1.29 fold enrichment (6-mer frequency, TF over GST control); with ELF3, 1.27 fold enrichment (6-mer frequency, TF over GST control); with CRX, 1.86 fold enrichment (6-mer frequency, TF over GST control); with ETV1, 1.25 fold enrichment (6-mer frequency, TF over GST control); with ERF, 1.25 fold enrichment (6-mer frequency, TF over GST control); with ETV3L, 1.17 fold enrichment (6-mer frequency, TF over GST control). Also, the binding signal with ETS2 was 1.23 fold enrichment (6-mer frequency, TF over GST control); in the experiment with SPDEF, 1.1 fold enrichment (6-mer frequency, TF over GST control); in the experiment with ETV7, 1.29 fold enrichment (6-mer frequency, TF over GST control); in the experiment with ELF5, 1.23 fold enrichment (6-mer frequency, TF over GST control); with ETV3, 1.24 fold enrichment (6-mer frequency, TF over GST control); with ETV6, 1.17 fold enrichment (6-mer frequency, TF over GST control).
